Several values for one entry are separate records, joined by “and”; a condition that tells them apart may be missing. Equal entries are not always repeated. Results filed as inconclusive are left out. Where a call stands in place of a potency, no number is given. Some compounds were tested as several samples or in several runs, with calls that do not always agree. Activity calls are given as the source filed them. Unless noted, the call rests on the fitted dose curve; in most records, active means well fitted curve in the direction sought with a large enough effect in the repeat runs; inconclusive means weak or mixed curves; inactive means no such curve, though single readings can be large; an effect the other way counts as inactive or inconclusive.
How the values were obtained:
[1] = qHTS assay to identify aromatase inhibitors - cell viability counter screen (AID 743084);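 further: cells stimulated with testosterone during compound exposure; nearly all actives have a fitted effect of over 55% in size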
[2] = target: Aryl hydrocarbon receptor (Homo sapiens) (UniProt P35869); assay: qHTS assay to identify small molecule that activate the aryl hydrocarbon receptor (AhR) signaling pathway (AID 743085); further: nearly all actives have a fitted effect of over 15% in size; further: potency means the concentration at half of the fitted maximal effect;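 on activation: HG2L7.5c1 human HepG2 liver cells with stably integrated DRE-driven firefly reporter; series mostly up to about 70 µM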
Sequence of Aryl hydrocarbon receptor (Homo sapiens) (P35869 whole entry, looked up): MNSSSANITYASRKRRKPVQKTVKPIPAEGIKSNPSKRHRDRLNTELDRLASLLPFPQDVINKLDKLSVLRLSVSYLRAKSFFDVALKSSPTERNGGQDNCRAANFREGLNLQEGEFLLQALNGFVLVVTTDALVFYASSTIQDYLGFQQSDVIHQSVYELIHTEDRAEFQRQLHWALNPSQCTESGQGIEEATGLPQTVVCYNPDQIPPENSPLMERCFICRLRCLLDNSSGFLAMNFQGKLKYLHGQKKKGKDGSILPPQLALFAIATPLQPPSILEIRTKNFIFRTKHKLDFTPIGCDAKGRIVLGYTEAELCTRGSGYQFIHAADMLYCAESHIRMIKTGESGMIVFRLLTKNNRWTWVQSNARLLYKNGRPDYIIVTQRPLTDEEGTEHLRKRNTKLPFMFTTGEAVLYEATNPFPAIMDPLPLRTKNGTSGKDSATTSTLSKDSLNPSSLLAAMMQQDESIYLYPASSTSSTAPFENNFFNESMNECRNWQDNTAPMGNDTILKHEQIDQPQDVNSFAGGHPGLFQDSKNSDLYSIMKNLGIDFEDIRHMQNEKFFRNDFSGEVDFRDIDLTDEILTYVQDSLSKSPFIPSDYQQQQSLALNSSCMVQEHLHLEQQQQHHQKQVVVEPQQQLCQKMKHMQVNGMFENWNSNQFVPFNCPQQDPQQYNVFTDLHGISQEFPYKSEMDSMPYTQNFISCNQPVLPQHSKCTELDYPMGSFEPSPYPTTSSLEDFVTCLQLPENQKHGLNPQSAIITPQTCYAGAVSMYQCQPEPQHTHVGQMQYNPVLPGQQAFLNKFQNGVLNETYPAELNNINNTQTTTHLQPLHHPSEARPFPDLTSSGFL
Summary of the method: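 Compounds were tested in HepG2 hepatocellular carcinoma cells harbouring a stably integrated luciferase gene under control of 20 DREs. Increased reporter signal after 24 h treatment at 37C was taken as AhR activation.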

[3] = qHTS assay to identify small molecule that activate the aryl hydrocarbon receptor (AhR) signaling pathway - cell viability counter screen (AID 743086);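 further: HepG2 liver cells carrying the AhR DRE luciferase reporter; series mostly up to about 70 µM; nearly all actives have a fitted effect of over 45% in size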
Summary of the method: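 HepG2-AhR-luc (HG2L7.5c1) cells, 4000/well, treated 24 h at 37 C with compound; viability measured as CellTiter-Fluor fluorescence after 30 min in the same wells as the luciferase read.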

[4] = qHTS assay to identify small molecule antagonists of the peroxisome proliferator-activated receptor gamma (PPARg) signaling pathway - cell viability counter screen (AID 743194); further: nearly all actives have a fitted effect of over 55% in size
Summary of the method: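 Cytotoxicity counter screen in PPARg-bla HEK293H cells, same wells as reporter assay. Compounds plus 50 nM rosiglitazone (final) for 17 h at 37 C, then viability read by CellTiter-Glo luminescence.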

[5] = qHTS assay for small molecule agonists of the antioxidant response element (ARE) signaling pathway (AID 743202; active means well fitted activation curve with a large enough effect in the signal ratio in the repeat runs, not every such curve was filed as active; the % refers to the signal ratio; further: potency means the concentration at half of the fitted maximal effect)
Summary of the method: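 HepG2 ARE-bla cells; 16 h treatment at 37 C; FRET-based beta-lactamase fluorescence read after 2 h substrate incubation at room temperature.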

[6] = qHTS assay for small molecule agonists of the antioxidant response element (ARE) signaling pathway - cell viability counter screen (AID 743203; calls by dose curve; further: nearly all actives have a fitted effect of over 55% in size)
Summary of the method: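 Measured in the same wells as the beta-lactamase ARE reporter, this read-out is CellTiter-Glo luminescence from HepG2 ARE-bla cells given compounds for 16 hrs.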

[7] = qHTS assay for small molecule activators of the heat shock response signaling pathway - cell viability counter screen (AID 743209); further: nearly all actives have a fitted effect of over 50% in size
Summary of the method: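 Same-well multiplex: after 2.5 h room-temperature incubation with LiveBLAzer B/G substrate and fluorescence reading, CellTiter-Glo reagent was added to HSE-bla HeLa cells that had received compound for 5 h at 37 C; luminescence read after 30 min.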

[8] = qHTS assay to identify small molecule agonists of the peroxisome proliferator-activated receptor delta (PPARd) signaling pathway - cell viability counter screen (AID 743211); further: nearly all actives have a fitted effect of over 55% in size
Summary of the method: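 Counter screen for cytotoxicity run in parallel with the PPARd reporter screen. Beta-lactamase reporter HEK293H cells exposed to compounds 17 h; ATP-based CellTiter-Glo luminescence quantified viability.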

[9] = target: Peroxisome proliferator-activated receptor delta (Homo sapiens) (UniProt Q03181); assay: qHTS assay to identify small molecule agonists of the peroxisome proliferator-activated receptor delta (PPARd) signaling pathway (AID 743212; calls by dose curve)
Sequence of Peroxisome proliferator-activated receptor delta (Homo sapiens) (Q03181 whole entry, looked up): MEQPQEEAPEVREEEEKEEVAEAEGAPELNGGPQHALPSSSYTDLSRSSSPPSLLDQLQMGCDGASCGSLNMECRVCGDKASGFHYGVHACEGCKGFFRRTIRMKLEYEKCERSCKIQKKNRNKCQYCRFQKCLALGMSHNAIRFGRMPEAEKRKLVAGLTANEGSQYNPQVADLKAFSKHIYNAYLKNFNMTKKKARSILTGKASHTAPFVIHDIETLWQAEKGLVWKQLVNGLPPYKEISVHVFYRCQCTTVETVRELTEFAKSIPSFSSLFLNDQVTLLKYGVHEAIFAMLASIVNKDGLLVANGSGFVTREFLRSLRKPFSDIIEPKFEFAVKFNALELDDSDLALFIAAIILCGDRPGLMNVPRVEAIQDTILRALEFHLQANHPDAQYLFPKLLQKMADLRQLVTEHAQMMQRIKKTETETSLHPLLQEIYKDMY
Summary of the method: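 Tox21 library screened in GeneBLAzer PPARd UAS-bla HEK293H cells. After compound treatment at 37 C, a FRET-based beta-lactamase substrate was applied for 2 h and fluorescence recorded.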

[10] = qHTS assay to identify small molecule antagonists of the peroxisome proliferator-activated receptor delta (PPARd) signaling pathway - cell viability counter screen (AID 743213); further: nearly all actives have a fitted effect of over 50% in size
Summary of the method: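 Cytotoxicity counter screen: CellTiter-Glo luminescence read 30 min after addition, in the same wells as the reporter assay. There, PPARd UAS-bla HEK293H cells (3000/well) were treated 17 h at 37 C with compound and 300 nM L165041.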

[11] = target: Peroxisome proliferator-activated receptor delta (Homo sapiens) (UniProt Q03181); assay: qHTS assay to identify small molecule antagonists of the peroxisome proliferator-activated receptor delta (PPARd) signaling pathway (AID 743215; active means well fitted inhibition curve with a large enough effect in the signal ratio in the repeat runs, not every such curve was filed as active; the % refers to the signal ratio;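 further: cells stimulated with agonist L165041 at 300 nM final during compound exposure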; further: potency means the concentration at half of the fitted maximal effect)
Summary of the method: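 Fluorescence from cleaved LiveBLAzer B/G FRET substrate (2 h, room temperature) reports PPARd-driven beta-lactamase in HEK293H UAS-bla cells. Cells had been treated 17 h at 37 C with compound plus 300 nM final L165041.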

[12] = qHTS assay to identify small molecule agonists of the farnesoid-X-receptor (FXR) signaling pathway - cell viability counter screen (AID 743218); further: nearly all actives have a fitted effect of over 45% in size
Summary of the method: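 Readout: CellTiter-Glo luminescence, 30 min RT, multiplexed after the FXR-bla FRET reading. HEK 293T FXR-UAS-bla cells received compound 5 h post-plating and were incubated 16 h at 37 C.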

[13] = qHTS assay to identify small molecule antagonists of the farnesoid-X-receptor (FXR) signaling pathway - cell viability counter screen (AID 743221; active means well fitted cell-killing curve with a large enough effect in the repeat runs, not every such curve was filed as active; further: nearly all actives have a fitted effect of over 50% in size)
Summary of the method: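 Multiplexed counter screen: viability of FXR-bla HEK 293T cells under agonist stimulation by chenodeoxycholic acid (50 uM, final) and test compound for 16 h at 37 C, measured by CellTiter-Glo luminescence in the reporter wells.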

[14] = target: Peroxisome proliferator-activated receptor gamma (Homo sapiens) (UniProt P37231); assay: qHTS assay to identify small molecule agonists of the peroxisome proliferator-activated receptor gamma (PPARg) signaling pathway (AID 743094; active means well fitted activation curve with a large enough effect in the signal ratio in the repeat runs, not every such curve was filed as active; the % refers to the signal ratio)
Sequence of Peroxisome proliferator-activated receptor gamma (Homo sapiens) (P37231 whole entry, looked up): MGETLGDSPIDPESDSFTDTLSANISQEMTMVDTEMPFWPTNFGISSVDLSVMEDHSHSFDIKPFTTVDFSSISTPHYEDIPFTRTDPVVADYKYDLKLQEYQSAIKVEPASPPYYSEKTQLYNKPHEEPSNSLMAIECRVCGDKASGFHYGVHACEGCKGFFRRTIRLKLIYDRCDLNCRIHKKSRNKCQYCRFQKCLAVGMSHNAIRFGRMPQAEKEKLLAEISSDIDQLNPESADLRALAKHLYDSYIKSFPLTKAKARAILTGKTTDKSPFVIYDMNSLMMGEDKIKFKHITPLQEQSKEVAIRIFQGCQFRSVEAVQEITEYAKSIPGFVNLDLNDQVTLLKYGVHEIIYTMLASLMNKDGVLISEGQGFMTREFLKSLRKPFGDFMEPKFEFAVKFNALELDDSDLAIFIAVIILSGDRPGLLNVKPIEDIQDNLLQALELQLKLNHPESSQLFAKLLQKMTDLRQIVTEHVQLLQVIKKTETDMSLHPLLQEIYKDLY
Summary of the method: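 Cell-based bla reporter, HEK293H background, PPARg-driven UAS. Pre-incubation 5 h, 37C, 5% CO2. Compound 17 h, 37C. Substrate 1 h RT; fluorescence.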

[15] = target: Peroxisome proliferator-activated receptor gamma (Homo sapiens) (UniProt P37231); assay: qHTS assay to identify small molecule antagonists of the peroxisome proliferator-activated receptor gamma (PPARg) signaling pathway (AID 743191; calls by dose curve; further: series mostly up to about 63 µM; nearly all actives have a fitted effect of over 30% in size)
Summary of the method: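 GeneBLAzer PPARg UAS-bla HEK293H cells, 5 h post-plating, exposed to compounds 17 h at 37C. LiveBLAzer B/G FRET substrate added for 1 h at room temperature; beta-lactamase reporter read by fluorescence intensity.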

[16] = qHTS assay for small molecule activators of the heat shock response signaling pathway (AID 743210; active means well fitted activation curve with a large enough effect in the signal ratio in the repeat runs, with a control signal flat, not every such curve was filed as active; the % refers to the signal ratio;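 further: HeLa cells with beta-lactamase reporter driven by heat shock elements; series mostly up to about 63 µM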)
Summary of the method: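 Following overnight attachment, HSE-bla HeLa cells received test compounds for 5 h at 37 C; beta-lactamase activity was then detected via FRET substrate fluorescence.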

[17] = target: Vitamin D3 receptor (Homo sapiens) (UniProt P11473); assay: qHTS assay to identify small molecule agonists of the vitamin D receptor (VDR) signaling pathway (AID 743222; calls by dose curve)
Sequence of Vitamin D3 receptor (Homo sapiens) (P11473 whole entry, looked up): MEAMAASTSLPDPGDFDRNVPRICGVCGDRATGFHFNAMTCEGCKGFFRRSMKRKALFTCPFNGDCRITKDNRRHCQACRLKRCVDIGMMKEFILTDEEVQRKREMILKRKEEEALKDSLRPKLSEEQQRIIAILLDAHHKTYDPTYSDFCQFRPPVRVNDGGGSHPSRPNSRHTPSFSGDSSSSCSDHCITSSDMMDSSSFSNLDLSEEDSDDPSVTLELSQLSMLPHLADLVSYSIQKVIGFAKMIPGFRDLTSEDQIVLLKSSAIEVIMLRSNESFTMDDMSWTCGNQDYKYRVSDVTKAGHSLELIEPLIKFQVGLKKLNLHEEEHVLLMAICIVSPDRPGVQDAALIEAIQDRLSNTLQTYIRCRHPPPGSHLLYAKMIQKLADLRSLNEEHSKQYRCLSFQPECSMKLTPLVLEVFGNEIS
Summary of the method: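 Following 4 h attachment at 37C, VDR-bla cells (2,000 per well) received DMSO-dissolved compounds or controls. After 16 h incubation, LiveBLAzer B/G FRET substrate was added and fluorescence read 2 h later at room temperature.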

[18] = target: Vitamin D3 receptor (Homo sapiens) (UniProt P11473); assay: qHTS assay to identify small molecule antagonists of the vitamin D receptor (VDR) signaling pathway (AID 743223; active means well fitted inhibition curve with a large enough effect in the signal ratio in the repeat runs, not every such curve was filed as active; the % refers to the signal ratio)
Summary of the method: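 Cells carrying a VDR-driven beta-lactamase reporter (VDR-bla) were co-treated with compound and 3 nM final 1alpha,25-dihydroxyvitamin D3 for 16 h at 37C; reporter activity was measured as FRET substrate fluorescence after 2 h at room temperature.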

[19] = target: Bile acid receptor (Homo sapiens) (UniProt Q96RI1); assay: qHTS assay to identify small molecule antagonists of the farnesoid-X-receptor (FXR) signaling pathway (AID 743217; active means well fitted inhibition curve with a large enough effect in the signal ratio in the repeat runs, not every such curve was filed as active; the % refers to the signal ratio)
Sequence of Bile acid receptor (Homo sapiens) (Q96RI1 whole entry, looked up): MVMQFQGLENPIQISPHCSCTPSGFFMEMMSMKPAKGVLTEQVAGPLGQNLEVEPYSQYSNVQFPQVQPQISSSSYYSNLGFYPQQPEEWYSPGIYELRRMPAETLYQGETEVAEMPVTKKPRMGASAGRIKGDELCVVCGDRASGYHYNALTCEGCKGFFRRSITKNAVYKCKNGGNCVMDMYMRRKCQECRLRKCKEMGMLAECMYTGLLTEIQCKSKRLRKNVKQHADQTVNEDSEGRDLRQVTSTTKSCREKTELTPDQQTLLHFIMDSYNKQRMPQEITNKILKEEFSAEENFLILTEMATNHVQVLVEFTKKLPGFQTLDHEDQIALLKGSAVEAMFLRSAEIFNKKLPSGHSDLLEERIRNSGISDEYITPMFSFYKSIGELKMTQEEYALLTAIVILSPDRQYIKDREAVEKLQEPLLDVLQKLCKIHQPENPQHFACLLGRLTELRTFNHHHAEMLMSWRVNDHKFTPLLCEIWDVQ
Summary of the method: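 FRET fluorescence after 2 h room-temperature LiveBLAzer loading gives the readout. Prior step: FXR-bla HEK 293T cells, seeded and incubated 5 h, received test compounds plus 50 uM final CDCA for 16 h at 37 °C.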

[20] = target: Bile acid receptor (Homo sapiens) (UniProt Q96RI1); assay: qHTS assay to identify small molecule agonists of the farnesoid-X-receptor (FXR) signaling pathway (AID 743220; active means well fitted activation curve with a large enough effect in the signal ratio in the repeat runs, not every such curve was filed as active; the % refers to the signal ratio)
Summary of the method: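 FXR-UAS-bla HEK 293T cells carrying a UAS-driven beta-lactamase reporter were plated for 5 h at 37C/5% CO2, then exposed to DMSO-dissolved Tox21 10K compounds for 16 h at 37C. A LiveBLAzer B/G FRET substrate was loaded for 2 h at room temperature before fluorescence reading.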

SMILES	outcome [1]	Potency [2]	outcome [3]	outcome [4]	Potency [5]	outcome [6]	outcome [7]	outcome [8]	outcome [9]	outcome [10]	Potency [11]	outcome [12]	outcome [13]	outcome [14]	Potency [15]	outcome [16]	outcome [17]	outcome [18]	outcome [19]	outcome [20]
C=CCO	inactive	inactive	inactive	inactive	inactive	inactive	inactive	inactive	inactive	inactive	inactive	inactive	inactive							
Cc1ccc(N)cc1Cl	inactive		inactive	inactive	inactive	inactive	inactive	inactive		inactive		inactive	inactive	inactive	inactive	inactive	inactive	inactive		
C#CC(C)(C)NC(=O)c1cc(Cl)cc(Cl)c1	inactive	inactive	inactive	inactive	inactive	inactive	inactive	inactive	inactive	inactive	inactive	inactive	inactive			inactive	inactive	inactive		
CNC(=O)Oc1ccccc1OC(C)C	inactive	inactive	inactive	inactive	inactive	inactive	inactive		inactive	inactive	inactive	inactive	inactive			inactive	inactive	inactive		
O=[N+]([O-])c1ccccc1	inactive	inactive	inactive	inactive	inactive	inactive	inactive	inactive	inactive	inactive	inactive	inactive			inactive					
Cc1cccc([N+](=O)[O-])c1	inactive		inactive	inactive	inactive	inactive	inactive		inactive	inactive		inactive		inactive	inactive	inactive	inactive	inactive	inactive	inactive
CON(C)C(=O)Nc1ccc(Cl)c(Cl)c1	inactive	21.8 µM (active) and 27.3 µM (active)	inactive	inactive	inactive	inactive	inactive	inactive	inactive		inactive	inactive				inactive	inactive	inactive		
c1ccc2c(c1)Oc1ccccc1O2	inactive	inactive	inactive	inactive	inactive	inactive	inactive	inactive		inactive		inactive	inactive			inactive	inactive		inactive	inactive
O=S(=O)(c1ccc(Cl)cc1)c1cc(Cl)c(Cl)cc1Cl	inactive	inactive	inactive	inactive	inactive	inactive	inactive		inactive	inactive	inactive	inactive	inactive				inactive	inactive	inactive	inactive
CCOP(=S)(OCC)Oc1cnc2ccccc2n1	inactive	inactive and 10.9 µM (active)	inactive	inactive	inactive	inactive	inactive		inactive		inactive	inactive	inactive		inactive	inactive			inactive	inactive
CCNc1nc(NC(C)(C)C)nc(SC)n1	inactive	1.52 µM (active)	inactive	inactive		inactive	inactive	inactive	inactive	inactive	inactive	inactive			inactive	inactive	inactive	inactive	inactive	inactive
O=[N+]([O-])c1ccc(Oc2ccc(Cl)cc2Cl)cc1	inactive	inactive	inactive	inactive	inactive	inactive	inactive		inactive	inactive	inactive		inactive		inactive	inactive	inactive	inactive		
Oc1ccccc1Cl	inactive	inactive	inactive	inactive	inactive	inactive	inactive		inactive	inactive	inactive	inactive			inactive	inactive	inactive	inactive		
C=CC(N)=O	inactive	inactive	inactive	inactive	inactive	inactive	inactive	inactive	inactive	inactive	inactive	inactive	inactive			inactive	inactive	inactive		
C1CN2CCN1CC2	inactive	inactive	inactive	inactive	inactive	inactive	inactive			inactive		inactive	inactive		inactive	inactive	inactive	inactive		
COC(=O)NS(=O)(=O)c1ccc(N)cc1	inactive	inactive	inactive	inactive	inactive	inactive	inactive	inactive	inactive	inactive	inactive	inactive	inactive		inactive		inactive	inactive		
c1ccc2c(c1)oc1ccccc12			inactive	inactive	inactive	inactive	inactive	inactive	inactive	inactive	inactive	inactive				inactive	inactive	inactive		
CC(C)(C)C(O)(CCc1ccc(Cl)cc1)Cn1cncn1 (configuration not stated)	inactive	inactive	inactive	inactive		inactive	inactive	inactive	inactive	inactive	inactive	inactive	inactive		inactive	inactive	inactive	inactive		
COc1ccc2c3c1O[C@H]1[C@@H](O)C=C[C@H]4[C@@H](C2)N(C)CC[C@@]341	inactive	inactive	inactive	inactive	26.9 µM (active)	inactive	inactive		inactive	inactive	42.6 µM (active)	inactive	inactive			inactive	inactive	inactive	inactive	inactive
